Assay results taken from PubChem BioAssay (EPA / NIEHS).
Where “and” joins values, the source holds several entries; their conditions need not be identical. Identical values can stand only once. Calls of active or inactive are those of the source. How the source made its calls: active means hit-call score of the fitted dose curve at least 0.9, where 1 is the maximum; inactive means score below 0.9.

Read-out: Monocyte Chemoattractant Protein-1 (MCP1), CCL2 (gene 6347)
Assay: BSK_4H_MCP1: BioMAP Diversity Plus: 4H Assay for Monocyte Chemoattractant Protein-1 (MCP1) Biomarker Activity (AID 2283018)
Conditions: primary human endothelial cells (HUVEC); actives raise or lower the signal
How it was run: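 HUVEC primary cells, 24 h post-dose, MCP-1 by ELISA. Gain or loss of signal fitted bidirectionally vs DMSO baseline. Cytotoxicity: SRB stain (0.1% after 10% TCA fixation), read 560 nm, parallel cultures.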

Row | Compound | outcome | AC50
1 | CCOC(=O)CC(=O)C(F)(F)C(F)(F)F | inactive | 
2 | CCN(CC)c1ccc(C=O)c(O)c1 | inactive | 
3 | FC(F)(F)C(F)(F)C(F)(F)CC1CO1 (centres undefined) | inactive | 
4 | OCC(O)CC(F)(F)C(F)(F)C(F)(F)C(F)(F)F (centres undefined) | inactive | 
5 | OC(O)C(F)(F)C(F)(F)F | inactive | 
6 | NC(O)(C(F)(F)F)C(F)(F)F | inactive | 
7 | FC(F)(F)C(F)(F)C(F)(F)C(F)(F)C(F)(F)C(F)(F)CC[Si](Cl)(Cl)Cl | inactive | 
8 | O=C=NCc1cccc(CN=C=O)c1 | inactive | 
9 | Cc1cc(O)c(C(C)(C)C)cc1C(C)(C)C |  | 3.83 µM (active)
10 | NC(=O)C(F)(F)C(F)(F)C(F)(F)F | inactive | 
11 | C=CC(=O)OCC(F)(F)C(F)(F)C(F)(F)COC(=O)C=C |  | 30 µM (active) and 8.24 µM (active)
12 | Cc1ccc(S(=O)(=O)C(I)I)cc1 |  | 1.43 µM (active)
13 | COC(F)(C(F)F)C(F)(F)F (centres undefined) | inactive | 
14 | CC1=CC2C3C=CC(C3)C2C1C (centres undefined) | inactive | 
15 | O=S(=O)(O)CCC(F)(F)C(F)(F)C(F)(F)C(F)(F)F | inactive | 
16 | O=S(=O)(OCC(F)(F)F)C(F)(F)C(F)(F)C(F)(F)C(F)(F)F | inactive | 
17 | O=C(O)C(F)(F)C(F)(F)C(F)(F)C(=O)O | inactive | 
18 | OCC(F)(F)C(F)(F)C(F)(F)C(F)(F)C(F)(F)C(F)(F)CO | inactive | 
19 | O=C=Nc1cccc2c(N=C=O)cccc12 |  | 0.502 µM (active)
20 | CC(C)(C)c1cc(CCC(=O)NCCCCCCNC(=O)CCc2cc(C(C)(C)C)c(O)c(C(C)(C)C)c2)cc(C(C)(C)C)c1O | inactive | 
21 | CCN(CC)c1ccc2c(c1)Oc1cc(N(CC)CC)ccc1C21OC(=O)c2ccccc21 | inactive | 
22 | O=C(F)C1(F)C(F)(F)C(F)(F)C(F)(F)C(F)(F)C1(F)F | inactive | 
23 | Cc1cnccn1 | inactive | 
24 | Nc1cc([N+](=O)[O-])cc(Cl)c1O | inactive | 
25 | OCCCC(F)(F)C(F)(F)C(F)(F)C(F)(F)C(F)(F)C(F)(F)C(F)(F)C(F)(F)F |  | 45.5 µM (active) and 46.7 µM (active)
26 | O=C(O)C(F)(F)C(F)(F)C(F)(F)OC(F)(F)F | inactive | 
27 | CCN=C1C=CC(=C(c2ccc(N(CC)CC)cc2)c2ccc(N(CC)CC)cc2)c2ccccc21 |  | 1.03 µM (active) and 1.16 µM (active)
28 | O=C(O)CCC(F)(F)C(F)(F)C(F)(F)F | inactive | 
29 | CCN(CC)c1ccc(C=O)cc1 | inactive | 
